Compound activity (PubChem BioAssay)
This is a sample that favours compounds with a hit; in the whole collection about 3.3% have one here.
KCC2 mod: KCC2 cotransporter modulators, thallium flux, primary screen, cell-based, HEK293 KCC2, FluoZin-2 fluorescence, MLSMR; Solute carrier family 12 member 5 (Homo sapiens), Q9H2X9; KCC2 cells, thallium flux FluoZin-2 fluorescence; B-score of Tl+ flux slope (higher = more flux/activation; lower = inhibition) at 10 µM; hit rate 2.2% among 190,000;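 active = thallium flux slope and its plate-corrected score both differing from the plate sample mean at a set confidence after two filtering rounds, in either direction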;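 note: slope of fluorescence scaled to starting intensity during 10 to 20 s after thallium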
Calb FLC: C. albicans growth inhibition with fluconazole, primary screen, CaCi-2 strain, Alamar Blue fluorescence; C. albicans CaCi-2 (fluconazole-resistant clinical isolate) + fluconazole, 48 h; growth inhibition, % (concentration not given with the values); hit rate 0.57% among 300,000;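 active = growth inhibition above about 58% in most replicates, limit read from the data, passing the limit was not always enough; inconclusive = exactly half the replicates above a set limit; inactive = most replicates below a set limit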;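 note: all wells also contain fluconazole at 8 µg/ml as a sub-toxic cotreatment; 0% = median of DMSO wells and 100% = median of geldanamycin control wells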
Efflux pump mplx: inhibitors of Candida efflux pumps in yeast, primary screen, S. cerevisiae, Nile Red, multiplex; hit rate 0.44% among 330,000; inhibition, % at 10 µM; S. cerevisiae Candida pump triplex; AID 485275, 2010;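 active = plate passing quality check with inhibition over a set limit, or well fluorescence over plate mean plus 4 SD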;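 note: Nile Red retained in pooled yeast measured as flow cytometry median fluorescence; 0% = buffer negative control and 100% = Enniatin B positive control; higher means more Nile Red kept so more efflux inhibition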
PHOSPHO1 inh: PubChem AID 1565 | recombinant PHOSPHO1, absorbance phosphatase assay | inhibition, % at 13.3 µM | hit rate 1.1% among 290,000; in the data active = inhibition above about 60%
Target sequence (Q8TCT1 whole entry, looked up): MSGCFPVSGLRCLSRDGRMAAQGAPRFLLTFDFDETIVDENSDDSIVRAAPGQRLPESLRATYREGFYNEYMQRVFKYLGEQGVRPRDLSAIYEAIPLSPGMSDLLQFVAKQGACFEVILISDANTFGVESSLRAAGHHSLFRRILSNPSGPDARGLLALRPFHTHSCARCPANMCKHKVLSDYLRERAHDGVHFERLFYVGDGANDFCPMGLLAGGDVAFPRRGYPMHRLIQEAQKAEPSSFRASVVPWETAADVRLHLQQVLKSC
Cardio protect: cardioprotection against H2O2-induced cell death, primary screen, uHTS, H9c2 cells, ATPLite luminescence | hit rate 0.63% among 360,000 | H9c2 cardiomyocytes, H2O2 injury protection, 2 h | AID 588492, 2011 | protection from H2O2 cell death, % at 20 µM;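 active = compounds giving at least 50% protection of heart cells from peroxide-induced death in the single-dose screen, raw or plate-pattern-corrected value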;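 note: 0% = DMSO wells with peroxide and 100% = DMSO wells without peroxide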
Starred values were filed as active, the others as inactive; ? = inconclusive; . = no result given.

SMILES	KCC2 mod	Calb FLC	Efflux pump mplx	PHOSPHO1 inh	Cardio protect
CCC(C)N(C(=O)Cn1nnc(-c2ccc(Cl)cc2)n1)C1CCS(=O)(=O)C1 (configuration not stated)	.	-4	0	.	-4
CC(=NCCCn1ccnc1)c1c(-c2ccccc2)[nH]n(-c2nc3ccccc3s2)c1=O	.	19	0	11	59*
O=C(NNC(=S)Nc1ccc(Cl)c(Cl)c1)c1cccc([N+](=O)[O-])c1	-5.4*	-2	0	-25	-11
S=c1[nH]nc(-c2cc3ccccc3o2)n1Cc1ccccc1	28*	-1	0	-4	-8
O=C(/C=C/c1ccc(O)c(O)c1)O[C@H](Cc1ccc(O)c(O)c1)C(=O)O	1.4	-4	.	9	.
COc1ccc(/C(O)=C/C(=O)C(=O)NNC(=O)c2ccccc2)cc1	.	4	0	26	11
O=C(NNc1ccc(Cl)cc1)c1cccs1	-0.53	82*	0	-50	-4
COc1cccc(NC(=O)C2(C)CCN2Cc2ccc(SC)cc2)c1 (configuration not stated)	.	.	.	.	-2
CCc1ccc2c(c1)/C(=C/C(=O)c1cccs1)C(=O)N2	0.77	98*	0	4	-16
Oc1ccc(/C=N/N(c2ccccc2)c2ccccc2)cc1O	.	37	-2	4	36
COc1ccc(/C=C2\N=C(SC)NC2=O)cc1	16*	90*	0	-3	-15
O=C(/C=C/c1ccc(F)cc1)c1cc(Br)ccc1O	.	-9	0	24	-6
CC(C)(C)c1nnc(N/N=C/c2cc(Br)ccc2O)n(N)c1=O	1.1	-33	0	4	76*
Cc1ccc(NC(=O)c2sc3ncn(CC(=O)N4CCN(c5ccccn5)CC4)c(=O)c3c2C)cc1F	.	6	0	38	2
CCOC(=O)c1c(N)sc2c1CCC(CC)C2 (configuration not stated)	0.39	-3	0	51	5
S=c1[nH]c2ccc3ccccc3c2[nH]1	-0.94	3	0	-16	4
COc1ccc(C)cc1NC(=O)COC(=O)c1ccc2c(c1)OCCO2	.	.	0	.	-8
C/C(=N\NC(=O)c1cc(-c2cccnc2)nc2ccccc12)c1ccc(O)cc1O	-0.04	?	0	-39	52*
COc1cccc(-c2cnc3c(NC=O)cc(-c4ccc(O)c(OC)c4)cn23)c1	.	.	.	.	85*
O=C(O)COc1ccc(F)cc1Br	2	-6	0	8	5
O=C(Nc1nc(-c2ccccn2)cs1)c1ccc(-c2ccccc2F)o1	.	.	0	.	58*
CCC1(C)Cc2c(sc3nc(NN)n(C)c(=O)c23)CO1 (configuration not stated)	-0.34	10	0	16	51*
Cc1cc(N2CCOCC2)c2c(N)c(Br)cc(C)c2n1	0.11	-3	0	1	52*
COc1cc(C(F)(F)F)ccc1C(=O)NCCc1ccco1	.	5	0	11	-4
S=C(Nc1cccc2ccccc12)NN1CCOCC1	0.22	-1	0	94*	1
SMILES	KCC2 mod	Calb FLC	Efflux pump mplx	PHOSPHO1 inh	Cardio protect
O=C(Nc1nc(-c2cc(F)ccc2F)cs1)C1=NN(c2ccccc2)C(=O)CC1	-0.93	-1	0	20	51*
O=C(Nc1ccccc1N1CCOCC1)c1cc(-c2ccncc2)nc2ccccc12	0.25	1	0	-15	40
COc1ccc2nc(N3C(=O)/C(=C/c4ccc(Cl)cc4)NC3=S)sc2c1	53*	.	.	6	-11
O=C(C[C@@H]1C/C=C/CC[C@@H](Cc2ccc(F)cc2)C(=O)O[C@@H](c2ccccc2)CNC1=O)NCCO	.	.	0	.	59*
O=C(c1ccco1)N1CCN(c2ncnc3c(-c4ccccc4)nsc23)CC1	-0.13	89*	0	8	18
O=C(Cc1ccccc1)NCc1ccccn1	0.27	19	0	45	4
O=C1NC(=S)SC1=C1CCCCCC1	.	13	0	84*	-7
Cc1ccc(/C=N/n2c(-c3ccncc3)n[nH]c2=S)cc1	0.8	?	.	91*	2
C#CC[N+]1(CC#Cc2ccccc2)CCCCC1	-0.86	1	0	-8	-2
CCC1=NN(C(=O)c2cccc(Br)c2)C(O)(c2ccc(Br)cc2)C1 (configuration not stated)	6.5*	4	0	-9	-22
Cc1ccc(NC(=O)Cn2c(=O)cnc3ccccc32)cc1S(=O)(=O)N1CCCCC1	.	.	0	.	-11
COc1ccc(S(=O)(=O)N2CCCCCC2)cc1C(=O)OCc1cccc(OC)c1OC	.	-10	0	.	0
COc1cc(OC)c(C2CC(=O)N3CN(c4ccccc4)CSC3=C2C#N)cc1OC (configuration not stated)	-0.33	31	0	103*	-5
CC(=O)N1C[C@H]2CON(C)[C@H]2C[C@H]1c1cccc(N2CCOCC2)c1	.	.	.	.	3
Cc1csc(N/N=C/c2ccc(O)c([N+](=O)[O-])c2)n1	0.61	5	0	93*	9
CC(C)C(=O)Nc1cccc(NC(=S)NC(=O)c2cccs2)c1	.	-2	0	52	-6
COc1ccc2c(c1OC)c(=O)n1c3ccc(OC(C)C(=O)NCCCN4CCOCC4)cc3c3ccnc2c31 (configuration not stated)	.	-4	0	54	28
O=C(O)c1cc(C(=O)O)cc(-c2ccc(/C=c3/sc4nc5ccccc5n4c3=O)o2)c1	0.029	.	.	-143	.
COc1cc(/C=C(/C#N)c2ccccc2)ccc1Oc1ccc([N+](=O)[O-])cn1	0.22	?	0	10	-6
Nc1ncc(Br)cc1S(=O)(=O)Nc1ccccc1F	.	-1	0	13	-4
O=C(Sc1cccc2cccnc12)c1ccccc1Br	.	112*	0	15	29
CC1(C)CC2C1CCC1(O)CC2(C)CCC1N(O)c1ccc(C(=O)NCCO)cn1 (configuration not stated)	.	.	0	.	51*
CCOC(=O)Cc1nnc(NC(=O)C(CC)Sc2nnc3c4ccccc4n(C)c3n2)s1 (configuration not stated)	0.39	1	0	32	-2
N#CCSc1n[nH]c2nc3c(c(=O)n12)C1(CCCC1)Cc1ccccc1-3	-3.5*	73	0	47	-8
Cc1cc([N+](=O)[O-])nn1CC(=O)NNC(=S)Nc1ccc(Cl)cc1	.	20	0	93*	5
CCc1nn(C(C)C(=O)NCCN2CCCCCC2)c(=O)c2cc3occc3n12 (configuration not stated)	.	6	0	34	11
Cc1ccc2c(c1)nc1c3ccccc3nc(-c3ccccc3N)n21	.	.	.	.	58*
Cc1c(C(=O)O)sc(S(=O)(=O)N2CCN(C(=O)CCc3ccccc3)CC2)c1C(=O)O	.	.	.	.	2
Cc1cc(C)n(C2CC(=O)N(c3ccccc3)C2=O)n1 (configuration not stated)	0.81	13	0	-2	7
O=[N+]([O-])c1ccc(-c2nn(-c3ccccc3)cc2/C=N/n2c(-c3ccncc3)n[nH]c2=S)cc1	-0.013	-1	0	-145	3
